Growth data for 13 compounds are collected here from PubChem BioAssay (NCI).

What all share (experiment): NCI-60 one-dose screen, 48 h (100 = growth as untreated, 0 = no growth, -100 = all killed)
Settings in all cases: 10 µM unless noted

Test [1] deals with RPMI-8226 leukemia.
For test [2], the system named is OVCAR-8 ovarian.
The test system of test [3] is OVCAR-5 ovarian.
Test [4] deals with OVCAR-4 ovarian.
In test [5] the test system is SK-OV-3 ovarian.
In test [6] the test system is IGROV1 ovarian.
For test [7], the system named is OVCAR-3 ovarian.
Test [8] has as its system HS 578T breast.
Test [9] deals with NCI/ADR-RES ovarian.
For test [10], the system named is T-47D breast.

SMILES strings stand for the structures. About 83,000 compounds went through this panel and 20% of them were active in at least one assay; those are over-represented in the sample as a whole.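 The test compound was applied at a single concentration to cells in 96-well plates for 48 hours, and percent growth was recorded.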 Values without a mark were called inactive. Activity calls are given as the source filed them. How the source made its calls: active means growth percent below 10; inactive means the rest.

With `CC(=O)c1c(OCC#N)ccc2c(C)cc(=O)oc12`, the growth was 80% in test [1]; 124% in [2]; 114% in [3]; 107% in test [4]; 110% in [5]; 116% in test [6]. Further, the growth in test [7] was 120%; in test [8], 106%; in test [9] it was 118%; in test [10], 97.9%.
Consider `N#CC(C#N)=C1NC(c2ccccc2)=C(c2ccccc2)C(c2ccccc2Cl)=C1C#N`, for which the growth is 113% in [1]; 88.1% in [2]; 105% in [3]; 117% in test [4]; 103% in test [5]; 108% in [6]. Further, the growth in test [7] is 108%; in test [8], 120%; in test [9] it was 96%; in test [10], 102%.
In the case of `Cc1nc2sc(C(=O)Nc3ccccc3Cl)c(N)c2cc1C(C)O` (stereo not given), the growth is 88.1% in test [1]; 95% in test [2]; 97.8% in [3]; 97.9% in test [4]; 78.7% in [5]; 92.9% in [6]. The growth is 88.8% in test [7], 88.1% in [8], 71.7% in [9] and 86.4% in test [10].
For the compound `O=C1NN(c2ccccc2)C(c2ccc(Cl)cc2)N2CCC[C@H]12` (stereo not given in full), the growth in test [1] is 102%; in test [2], 98.1%; in test [3], 103%; in test [4], 95.7%; in test [5] it was 107%; in test [6] it was 98.6%. In addition, the growth in [7] is 93.4%; in test [8] it was 91.6%; in test [9], 93.1%; in [10], 100%.
In the case of `COc1ccc(C2N(c3cc(OC)c(OC)c(OC)c3)C(=O)C2(F)F)cc1F` (stereo not given), the growth is 20.8% in [1]; 44.1% in test [2]; 78.7% in test [3]; 58.3% in test [4]; 75.5% in test [5]; 44.2% in [6]. The growth in test [7] is 17.6%; in test [8], 21.9%; in test [9], 32.9%; in test [10], 65.7%.
With `N#CC1(C#N)C2=C(CCCC2)NC(c2c(F)cccc2Cl)C1(C#N)C#N` (stereo not given), the growth in test [1] was 43.4%; in test [2], 86.9%; in [3], 87.7%; in test [4], 66.9%; in test [5] it was 79.7%; in [6], 83.3%. The growth in test [7] is 20.3%; in test [8], 43.4%; in test [9] it was 76.6%; in test [10], 79.7%.
Take `CCC1=C[C@H]2CN(CCc3c([nH]c4ccccc34)[C@@](C(=O)OC)(c3cc4c(cc3OC)N(C)[C@H]3[C@@](O)(C(=O)OC)[C@H](OC(C)=O)[C@]5(CC)[C@@H]6C[C@@H]6CN6CC[C@]43[C@@H]65)C2)C1`: the growth in test [1] is -25.3% (active); in test [2], 8.29% (active); in test [3] it was 42%; in test [4] it was 37.6%; in test [5], 17.9%; in test [6], 21.6%. Besides, the growth was 0.761% (active) in test [7], 10.8% in [8], 28% in test [9] and 70% in test [10].
As to `O=CN1N=C(c2ccc3c(c2)OCO3)CC1c1cccc(Nc2ccnc3cc(C(F)(F)F)ccc23)c1` (stereo not given), the growth in [1] is 40.2%; in test [2] it was 83.8%; in test [3], 97.7%; in [4], 69.6%; in [5] it was 77.4%; in test [6] it was 91.8%. For the same compound, the growth in [7] was 67.4%; in [8], 96.1%; in test [9], 76.8%; in [10], 45.8%.
Consider `CCOCCc1c(O)nc(SC)[nH]c1=O`, for which the growth in test [1] is 94.4%; in test [2] it was 103%; in [3], 87.3%; in test [4] it was 108%; in test [5], 102%; in [6], 100%. Also, the growth in test [7] is 186%; in [8], 92.9%; in test [9], 96.5%; in [10], 110%.
In the case of `O=CN1N=C(c2ccc(F)cc2)CC1c1cccc(Nc2ccnc3cc(C(F)(F)F)ccc23)c1` (stereo not given), the growth in test [1] was 24.6%; in test [2], 41.5%; in [3], 95.2%; in test [4], 41%; in [5] it was 69.1%; in [6], 67.9%. Further, the growth is 59.8% in test [7], 73.5% in test [8], 47.4% in test [9] and 26.4% in test [10].
For the compound `Cc1c(C(=O)Nc2nc3ccccc3[nH]2)cnn1-c1ccccn1`, the growth in test [1] is 95.6%; in [2], 98.3%; in [3], 108%; in test [4], 105%; in test [5], 104%; in test [6], 114%. In addition, the growth in test [7] was 112%; in [8], 112%; in test [9], 106%; in [10], 101%.
With `CCOCc1nc2ccccc2c(=O)[nH]1`, the growth in test [1] was 102%; in [2], 103%; in test [3], 106%; in test [4], 113%; in test [5] it was 108%; in [6], 96.6%. Besides, the growth was 109% in test [7], 93.8% in [8], 103% in test [9] and 105% in test [10].
Consider `COC1=CC2C=C(C3N(c4ccccc4)NC(=O)[C@@H]4CCCN34)C(=O)NC2C=C1` (stereo not given in full), for which the growth is 110% in [1]; 110% in [2]; 107% in test [3]; 96.8% in test [4]; 104% in test [5]; 105% in test [6]. In addition, the growth is 104% in test [7], 99% in [8], 101% in test [9] and 99% in [10].
